Compounds without any hit were thinned out: in the full panel of roughly 83,000, 20% have a hit.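 Percent growth is the endpoint: 0 to 100 indicates growth inhibition (40 means 60% inhibition), 0 means no net growth, and negative values indicate cell death.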 Values without a mark were called inactive. Active and inactive are the calls of the source. How the source made its calls: active means growth percent below 10; inactive means the rest.

What all share (assay): NCI-60 one-dose screen, 48 h (100 = growth as untreated, 0 = no growth, -100 = all killed)
Common to all, as to conditions: 10 µM unless noted

The subject of assay [1] is SK-MEL-2 melanoma.
For assay [2], the system named is EKVX NSCLC.
Assay [3] has as its system SN12C renal.
In assay [4] the test system is UO-31 renal.
Assay [5] has as its system TK-10 renal.
In assay [6] the test system is ACHN renal.
Assay [7] relates to CAKI-1 renal.
In assay [8] the test system is A498 renal.
Assay [9] has as its system CCRF-CEM leukemia.
Assay [10] has as its system MOLT-4 leukemia.

Regarding `O=C(c1ccc(Br)cc1)C(Br)C(c1ccc(Cl)cc1)C(c1ccccc1)[N+](=O)[O-]` (stereo not given), the growth in assay [1] is 110%; in assay [2] it was 79.9%; in assay [3] it was 101%; in assay [4], 79%; in [5] it was 103%; in assay [6] it was 102%. The growth was 88.7% in assay [7], 87.5% in assay [8], 90.3% in [9] and 89.7% in assay [10].
With `Cn1c(=O)[nH]c(=O)c2nc3c(nc21)-c1ccccc1C3=O`, the growth was 103% in [1]; 95% in [2]; 96.6% in assay [3]; 83.8% in assay [4]; 102% in assay [5]; 94.2% in assay [6]. Besides, the growth in [7] was 89.9%; in assay [8] it was 95.2%; in assay [9], 106%; in assay [10], 105%.
`CCOC(=O)C(CCN(C)C)c1ccccc1` (stereo not given): the growth is 101% in assay [1]; 101% in [2]; 99.5% in assay [3]; 90.9% in [4]; 95% in assay [5]; 104% in assay [6]. For the same molecule, the growth in assay [7] is 94.5%; in assay [8], 107%; in assay [9] it was 93.2%; in assay [10], 116%.
As to `O=C(NN1C(=O)CSC1c1cccc([N+](=O)[O-])c1)c1ccc(NC(=O)c2ccccn2)cc1` (stereo not given), the growth is 102% in assay [1]; 97.7% in assay [2]; 96.9% in assay [3]; 94.5% in [4]; 97% in assay [5]; 103% in assay [6]. Besides, the growth was 98.7% in assay [7], 97.5% in assay [8], 110% in assay [9] and 69.7% in assay [10].
Consider `O=C(Nc1ccccc1O)c1ccc(CNc2ccnc(C(F)(F)F)c2)cc1`, for which the growth is 52.4% in assay [1]; 52.7% in [2]; 48.8% in [3]; 29.2% in [4]; 96.2% in assay [5]; 43% in assay [6]. Also, the growth in [7] was 29.6%; in assay [8], 66.4%; in assay [9] it was -8.29% (active); in assay [10], 9.24% (active).
For `CC1(/C=C/c2ccc(-c3ccccc3)cc2)CCn2cnc3ncnc(c32)N1O` (stereo not given), the growth in [1] was 38.8%; in [2], 17.6%; in assay [3], 20.2%; in assay [4], -5.45% (active); in assay [5], 34.1%; in assay [6] it was 6.19% (active). The growth is 4.49% (active) in [7], 19% in assay [8], 11.8% in [9] and 14.2% in assay [10].
As for `COc1ccc(CNc2ccc3nc(NC(=O)CN4CCCCCC4)sc3c2)cc1`, the growth in assay [1] was 85.4%; in assay [2], 80.1%; in assay [3], 87.3%; in [4] it was 80.6%; in assay [5], 117%; in [6] it was 89.8%. Moreover, the growth is 85.2% in assay [7], 90.3% in [8], 58.6% in assay [9] and 61.1% in [10].
Consider `O=C1CCCC1[n+]1ccccc1` (stereo not given), for which the growth in assay [1] was 85.3%; in [2], 92.6%; in assay [3] it was 104%; in assay [4], 90%; in assay [5], 79.4%; in assay [6] it was 105%. Also, the growth in assay [7] was 92.4%; in assay [8], 126%; in assay [9] it was 105%; in assay [10], 113%.
Consider `O=c1c2ccccc2n(C[C@H]2CO2)c2ccccc12`, for which the growth in [1] was -64.5% (active); in assay [2], 16.3%; in [3], 6.14% (active); in [4], -27.5% (active); in assay [5] it was 4.13% (active); in assay [6] it was -26.6% (active). The growth was -9.84% (active) in [7], 96.1% in assay [8], 6.9% (active) in assay [9] and 0.563% (active) in assay [10].
Turning to `CN(C)C1CN(C(=O)c2cc(-c3ccc4ncnc(N5CCc6cc(F)c(Cl)cc65)c4c3)cnc2N)C1`, the growth in assay [1] is -11.5% (active); in [2], 10.1%; in [3], 11.1%; in assay [4] it was 7.34% (active); in [5], 5.66% (active); in assay [6] it was 10.8%. The growth was 0.593% (active) in [7], -78.2% (active) in assay [8], 15.7% in [9] and 4.86% (active) in [10].
For the molecule `O=S(=O)(Nc1cc(Sc2nc3ccccc3s2)c(O)c2ccccc12)c1ccc2ccccc2c1`, the growth in assay [1] is 95.8%; in assay [2], 101%; in assay [3] it was 90.6%; in [4] it was 70.2%; in assay [5], 123%; in assay [6], 97.6%. Besides, the growth in assay [7] is 101%; in assay [8], 96.9%; in assay [9], 67.7%; in assay [10], 59.1%.
`COC(=O)c1sccc1-c1cc(O)c(C(=O)Nc2ccccc2)s1`: the growth in assay [1] is 104%; in assay [2], 71.9%; in [3] it was 105%; in assay [4], 69.9%; in assay [5] it was 121%; in [6], 94%. For the same molecule, the growth in assay [7] is 86.4%; in assay [8], 115%; in [9], 101%; in assay [10], 96.9%.
Turning to `O=C(NCc1ccc(Cn2c(=O)sn(-c3ccccc3)c2=O)cc1)OCc1ccc2cccc(O)c2n1`, the growth was -5.7% (active) in assay [1]; -35.9% (active) in assay [2]; -46.1% (active) in [3]; -99.6% (active) in [4]; -81.2% (active) in assay [5]; -99.9% (active) in assay [6]. For the same molecule, the growth in assay [7] is -85.9% (active); in assay [8] it was 39.3%; in assay [9] it was 0.307% (active); in [10], -24.8% (active).

These data come from PubChem BioAssay (NCI).
